Compound activity deposited in PubChem by National Center for Advancing Translational Sciences (NCATS).
Sampled rows, rich in hits. Any-hit rate of the full collection: about 3%.
TRb-SRC2 inh = qHTS for Inhibitors of the Interaction of Thyroid Hormone Receptor and Steroid Receptor Coregulator 2; Potency, µM (top dose mostly 106 µM), actives largely listed as inhibitors; TRbeta-SRC2 peptide binding, fluorescence polarization; receptor liganded with 1 µM T3; 0.065% of 280,000 active; further: nearly all actives have a fitted effect of over 50% in size
Target sequence (P10828 whole entry, looked up): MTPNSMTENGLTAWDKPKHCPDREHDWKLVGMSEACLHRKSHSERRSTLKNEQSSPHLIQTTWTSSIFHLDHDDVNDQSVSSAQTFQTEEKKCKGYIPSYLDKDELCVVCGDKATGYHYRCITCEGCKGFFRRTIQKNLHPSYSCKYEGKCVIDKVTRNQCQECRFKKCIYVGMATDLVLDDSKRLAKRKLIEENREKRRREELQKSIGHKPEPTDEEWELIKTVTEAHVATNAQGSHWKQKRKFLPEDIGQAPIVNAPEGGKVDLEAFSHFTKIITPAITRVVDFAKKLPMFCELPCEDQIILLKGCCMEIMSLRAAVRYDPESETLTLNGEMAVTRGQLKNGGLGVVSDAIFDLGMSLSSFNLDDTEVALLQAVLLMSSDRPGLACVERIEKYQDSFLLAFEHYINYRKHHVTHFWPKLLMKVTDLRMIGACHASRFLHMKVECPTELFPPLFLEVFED
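A fluorescence polarization screen tested compounds at multiple concentrations against complex formation between 0.6 uM TRb ligand-binding domain and 20 nM Texas Red SRC2 peptide, with 1 uM T3 present; readout after 5 hr.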
Tau ThT inhib = qHTS for Inhibitors of Tau Fibril Formation, Thioflavin T Binding; recombinant tau K18 P301L, heparin-induced fibrillization, ThT fluorescence; 2.1% of 270,000 active; Microtubule-associated protein tau (Homo sapiens), P10636; AID 1460, 2008; Potency, µM (series often up to 57.4 µM), most hits filed as inhibitors; further: nearly all actives have a fitted effect of over 55% in size
Target sequence (P10636 561-689 P618L limits assumed): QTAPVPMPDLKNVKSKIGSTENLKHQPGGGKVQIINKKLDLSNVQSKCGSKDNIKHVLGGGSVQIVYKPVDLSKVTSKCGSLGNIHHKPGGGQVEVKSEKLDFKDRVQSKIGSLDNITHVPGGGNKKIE
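In this qHTS, human K18 P301L tau is incubated with compound and heparin for 6 hr at 37 C, and Thioflavin T fluorescence then reports fibril load.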
Tau fluor counter = Counterscreen qHTS for Inhibitors of Tau Fibril Formation, Fluorescence Polarization. tau K18 P301L (four-repeat tau fragment) Alexa594 fluorescence, heparin fibrillization. Potency, µM (doses to about 57.7 µM). 0.93% of 280,000 active. AID 1463, 2008; further: nearly all actives have a fitted effect of over 55% in size
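Human K18 P301L tau (15 uM unlabeled plus 0.24 uM Alexa 594-labeled, final) in 100 mM sodium acetate pH 7 was mixed with compound and 20 uM heparin and incubated 6 hr at 37 C.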
TexasRed fluor = Total Fluorescence Counterscreen for Inhibitors of the Interaction of Thyroid Hormone Receptor and Steroid Receptor Coregulator 2; Potency, µM (highest dose often 106 µM); TRb/SRC2 Texas Red total fluorescence interference; 0.29% of 280,000 active; active means well fitted curve in either direction with a large enough effect; inconclusive means small, poorly fitted or top-dose-only effect
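Human TRβ ligand-binding domain (0.6 uM) and Texas Red SRC2 peptide (20 nM) in Tris buffer with 1 uM T3 and 5% DMSO were incubated with pinned compound for 5 hr at ambient temperature. Total fluorescence was computed as S + 2P (555/632 nm).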
Tau fibril FP = qHTS for Inhibitors of Tau Fibril Formation, Fluorescence Polarization; Potency, µM (series often up to 57.7 µM), usual class: inhibitors; Microtubule-associated protein tau (Homo sapiens), P10636; K18 P301L tau heparin fibrillization, Alexa594 FP, 6 h; AID 1468, 2008; 0.39% of 280,000 active; further: nearly all actives have a fitted effect of over 55% in size
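Human K18 P301L fragment (15 uM unlabeled plus 0.24 uM Alexa 594-labeled) in 100 mM sodium acetate pH 7 with compound, aggregation induced by 20 uM heparin for 6 hr at 37 C. ThT (30 uM) added for 1 hr, then Alexa 594 FP read.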
Large screens that a line does not name were inactive; [ ] = another dose, or the depositor's remark. Unless noted, the call rests on the fitted dose curve; in most records, active means well fitted curve in the direction sought with a large enough effect; inconclusive means small, poorly fitted or top-dose-only effect, or another doubt; inactive means no such curve, though single readings can be large; an effect the other way counts as inactive or inconclusive.

Cc1ccc(N=Nc2c(O)ccc3n[nH]nc23)cc1	Tau ThT inhib 3.5µM, Tau fluor counter inconclusive
Nc1ccc2nc(-c3ccccn3)[nH]c2c1	Tau ThT inhib 25µM, Tau fluor counter inconclusive
CCOc1ccc(NC(=O)c2cc(Cl)nc3ccccc23)cc1	none
COc1ccc2c(c1)CCc1sc(NC(=O)c3ccc(Cl)cc3)nc1-2	Tau ThT inhib 11µM, Tau fluor counter 8.9µM[quencher], Tau fibril FP inconclusive
Cc1ccc(-n2c(=O)c3sc4ccccc4c3n(C)c2=O)cc1F	none
CCN(CC)C(=O)c1c(-c2ccccc2)c(-c2ccccc2)nn(C)c1=O	none
CCOC(=O)c1ccc(CC(=O)c2ccc(O)c(O)c2O)o1	Tau ThT inhib 15.8µM, Tau fluor counter inconclusive, Tau fibril FP 22.4µM
Cc1ccc(-c2cn3c(n2)sc2cc(C(=O)NCc4cccs4)ccc23)cc1	TexasRed fluor 3.2µM[quencher]
CC(=O)OCC(=O)Nc1ccc(N=Nc2ccccc2)cc1	Tau ThT inhib 8.9µM
CSc1nc(O)c(C(c2cccc([N+](=O)[O-])c2)c2c(O)nc(SC)[nH]c2=O)c(=O)[nH]1	Tau ThT inhib 11.2µM, Tau fibril FP inconclusive
COc1cc(/C=C/C(=O)c2ccc(Cl)s2)cc(OC)c1O	Tau ThT inhib 14.1µM, Tau fluor counter inconclusive
Cc1ccccc1Oc1cc(-n2ncc(Cl)c(Cl)c2=O)ncn1	Tau ThT inhib 10µM, Tau fibril FP inconclusive
Cc1nnc(SCc2nc(-c3ccc(Cl)cc3)no2)n1-c1ccc(F)cc1	Tau ThT inhib inconclusive, TexasRed fluor inconclusive
COC1=C(C(=O)c2ccccc2)C(=O)C2(CC=C(C)C)C[C@H](C(=O)OCC(F)(F)F)C(C)(C)[C@@]1(CC=C(C)C)C2=O (tested in a mixture with another compound)	none
Cc1c(N=C=O)cccc1N=C=O	none (no result: Tau ThT inhib, Tau fluor counter, Tau fibril FP)
CCOC(=O)c1cc(S(=O)(=O)N2CCN(c3ccc(F)cc3)CC2)[nH]n1	none
CCN1c2ccccc2N(C)C1(C)c1ccccc1 (stereo not given)	TRb-SRC2 inh inconclusive, Tau ThT inhib 4.5µM, Tau fluor counter inconclusive, TexasRed fluor 45µM[fluorescent], Tau fibril FP 16µM
Brc1ccc(C2Nc3cccc4cccc(c34)N2)o1	Tau ThT inhib inconclusive, Tau fluor counter inconclusive, TexasRed fluor 2.82µM[quencher], Tau fibril FP inconclusive
Oc1ccc(Cl)cc1C1=NNC(c2cccs2)C1 (stereo not given)	Tau ThT inhib inconclusive, Tau fluor counter inconclusive
Cc1ccc(NC(=O)Nc2nnc(CSCCOc3ccc(Cl)cc3)s2)cc1	Tau fibril FP inconclusive
O=c1c2ccccc2nc(COc2ccccc2)n1/N=C/c1ccc(O)cc1O	Tau ThT inhib inconclusive, Tau fluor counter 16µM[quencher]
COc1cccc([C@@H]2Oc3ccc(OC)cc3C[C@H]2OC(=O)Nc2cc(OC)c(OC)c(OC)c2)c1	Tau fluor counter inconclusive
Cc1ccnc(NC(c2cc(C)ccc2O)c2ccc3cccnc3c2O)c1 (stereo not given)	Tau ThT inhib 15.8µM, Tau fluor counter inconclusive
CCOC(=O)c1c(C)[nH]c(N=Nc2cccc(C)c2)c1C	Tau ThT inhib 10µM, Tau fluor counter inconclusive
N#Cc1c(N)nc(N2CCCC2)c(C#N)c1-c1ccc(Cl)cc1	Tau fibril FP inconclusive
COc1cc(/C=C(\C#N)c2nc3ccc(C)cc3[nH]2)cc([N+](=O)[O-])c1O	Tau ThT inhib 2µM, Tau fluor counter 8.9µM[quencher]
CCOC(=O)c1c(/N=C/c2cc(OC)cc([N+](=O)[O-])c2O)sc(C)c1C	Tau ThT inhib 8.9µM, Tau fluor counter inconclusive, Tau fibril FP inconclusive
CCc1ccccc1NC(=O)CN1C(=O)c2cccnc2Oc2ccc(Cl)cc21	TexasRed fluor 14.1µM[quencher]
COc1cc(NC(=O)c2ccc(-c3nc(CSc4ccccc4)c(C)o3)cc2)cc(OC)c1	Tau fluor counter inconclusive, Tau fibril FP inconclusive
CCOc1ccc2nc(N=NC3=C(O)CC(C)(C)CC3=O)sc2c1	Tau ThT inhib 14.1µM
Cc1noc(C)c1S(=O)(=O)NCCc1csc2nc(-c3ccc(Cl)cc3)nn12	Tau fluor counter inconclusive, Tau fibril FP inconclusive
CCC1(C)Cc2c(C#N)c(N)sc(=S)c2CO1 (stereo not given)	TRb-SRC2 inh inconclusive, Tau ThT inhib 25µM, Tau fibril FP inconclusive
Cc1cc(C)n(-c2nnc(NCc3ccc(Cl)cc3)nn2)n1	Tau ThT inhib inconclusive
O=S(=O)(O)c1ccc(N=Nc2cc(S(=O)(=O)O)c3ccccc3c2O)c2ccccc12	TRb-SRC2 inh inconclusive, TexasRed fluor 100µM[fluorescent] (no result: Tau ThT inhib, Tau fluor counter, Tau fibril FP)
Oc1ccc(-c2csc(-c3cccnc3)n2)cc1O	Tau fluor counter inconclusive (no result: Tau ThT inhib)
O=C(NNc1nc2c(F)cccc2s1)c1ccc(F)cc1	none
Clc1ccc(-c2csc(NNC3=NCCCCC3)n2)cc1	Tau ThT inhib 32µM, Tau fluor counter inconclusive, Tau fibril FP inconclusive
Cc1nc2c(C(=O)NCCc3ccc(Cl)cc3)c[nH]n2c(=O)c1Cc1ccc(Cl)cc1	Tau ThT inhib 28µM, Tau fluor counter inconclusive
CCCC(=O)Nc1cc(C)c(O)c(-c2nc3ncccc3o2)c1	none
[O-]/C(=C(\C(=S)Nc1ccc(SC(F)F)cc1)[n+]1cccc(CO)c1)c1ccc(Cl)s1	Tau ThT inhib 25µM, Tau fluor counter inconclusive
COc1cc([N+](=O)[O-])cc(/C=N/NC(=O)c2cc(C)nc3ccccc23)c1O	Tau ThT inhib 14µM
Cc1c(Cl)cccc1Cl	none (no result: Tau ThT inhib, Tau fluor counter, Tau fibril FP)
CCOC(=O)C1=C(CC)Nc2ccccc2N=C1NC(=O)c1ccc(S(=O)(=O)N2CCCC2)cc1	none
NC(=O)N/N=C/c1ccc(N2CCOCC2)s1	Tau ThT inhib inconclusive
O=C(/C=C/c1ccc2c(c1)OCO2)c1ccccc1	none
COc1ccc(NC(=O)Cn2c(SCc3cccc(Cl)c3)nc3ccncc32)c(OC)c1OC	Tau ThT inhib inconclusive, Tau fluor counter 14.1µM[quencher]
CSc1ccc(C2C(C#N)=C(N)Oc3c2ccc(=O)c2c(C)oc(C)c32)cc1 (stereo not given)	Tau ThT inhib 25µM, Tau fluor counter inconclusive, Tau fibril FP inconclusive
CN(C)c1ccc(NC(=O)Cn2cc(S(=O)(=O)Cc3ccccc3Cl)c3ccccc32)cc1	Tau ThT inhib inconclusive, Tau fluor counter 11.2µM[quencher]
COc1ccc2c(c1)Cc1sc(NC(=O)c3cccc(F)c3)nc1-2	Tau ThT inhib 3.2µM, Tau fluor counter inconclusive
